# Experimental data as given in PubChem BioAssay (NCATS).
# Where “and” joins values, the source holds several entries; their conditions need not be identical. Equal values may be shown once. Unmarked numbers belong to inactive results. Results filed as inconclusive are left out. Where a call stands in place of a potency, no number is given. Calls of active or inactive are those of the source. Unless noted, calls follow the shape of the dose curve; as a rule, active = well fitted curve in the direction sought with a large enough effect; inconclusive = small, poorly fitted or top-dose-only effect, or another doubt; inactive = no such curve, though single readings can be large; an effect the other way counts as inactive or inconclusive.
# Legend:
# [1] = Stat Signaling Pathway (AID 446; active = well fitted curve in either direction with a large enough effect, not every such curve was filed as active;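 also: ME-180 cervical cancer cells given 40 pM IL-6 alongside compound; SIE-controlled beta-lactamase reporter measured as 460/530 nm FRET emission ratio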); conditions: ME-180 (cervical carcinoma) SIE beta-lactamase reporter, IL-6 stimulated, 5 h
# Method in brief: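 FRET read-out (405 nm excitation, 460/530 nm emission) of a beta-lactamase reporter under a STAT-inducible element in ME-180 cervical carcinoma cells. Cells with compound receive 40 pM IL-6 for 5 h. Values are normalised to AC90 stimulation and AC90 JAK-inhibitor controls.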
# [2] = molecular target: Glucocorticoid receptor (Homo sapiens) (UniProt P04150); assay: GR-GFP Redistribution (AID 450;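 active = compounds whose dose series gives a full or clear partial fitted curve of increased nuclear translocation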; also: potency is read from the fitted curve at half-maximal effect); conditions: U2OS GR-GFP nuclear translocation, laser cytometry, 2 h
# Glucocorticoid receptor (Homo sapiens), sequence (P04150 whole entry, looked up, the tested form may be a part): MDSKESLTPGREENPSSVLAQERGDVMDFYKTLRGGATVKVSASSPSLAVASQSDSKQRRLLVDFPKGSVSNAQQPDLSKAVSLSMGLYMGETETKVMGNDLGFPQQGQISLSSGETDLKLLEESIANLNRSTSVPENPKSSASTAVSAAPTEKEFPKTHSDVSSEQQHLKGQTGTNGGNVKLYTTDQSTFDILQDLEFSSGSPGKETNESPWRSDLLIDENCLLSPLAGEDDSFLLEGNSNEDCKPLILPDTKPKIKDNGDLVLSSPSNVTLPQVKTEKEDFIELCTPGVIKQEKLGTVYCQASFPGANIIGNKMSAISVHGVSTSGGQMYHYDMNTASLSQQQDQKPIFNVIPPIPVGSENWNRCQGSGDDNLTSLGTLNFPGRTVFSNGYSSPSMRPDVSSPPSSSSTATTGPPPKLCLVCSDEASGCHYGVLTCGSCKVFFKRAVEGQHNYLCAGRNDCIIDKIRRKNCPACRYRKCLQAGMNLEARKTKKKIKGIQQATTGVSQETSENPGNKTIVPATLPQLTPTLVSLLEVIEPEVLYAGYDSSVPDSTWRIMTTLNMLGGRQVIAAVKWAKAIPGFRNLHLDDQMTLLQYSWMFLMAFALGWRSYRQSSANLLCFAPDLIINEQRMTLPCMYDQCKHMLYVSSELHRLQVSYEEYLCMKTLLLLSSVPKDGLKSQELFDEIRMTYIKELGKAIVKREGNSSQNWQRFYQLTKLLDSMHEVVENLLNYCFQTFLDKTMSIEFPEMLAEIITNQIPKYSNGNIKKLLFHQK
# [3] = molecular target: Glucocorticoid receptor (Homo sapiens) (UniProt P04150); assay: GR-EFC Redistribution (AID 451; calls by dose curve; also: potency is read from the fitted curve at half-maximal effect); conditions: CHO-K1 GR-EFC translocation, beta-gal luminescence, 2 h
# Method in brief: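 CHO-K1 cells expressing nuclear EA and GR-ED fragments of b-gal; compounds titrated up to 46 uM final, 2 h at 37 C. GR nuclear translocation read as complemented b-gal luminescence after 1 h RT detection.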
# [4] = molecular target: Mitogen-activated protein kinase 10 (Mus musculus) (UniProt Q61831); assay: JNK3 AlphaScreen Assay (AID 530; active = well fitted curve in either direction with a large enough effect, not every such curve was filed as active;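 also: kinase came from lysate of stimulated human HepG2 cells; signal reports phosphorylation of biotinylated GST-cJun 1-79 at Ser73 with 10 µM ATP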); conditions: JNK3 lysate, c-Jun phosphorylation; series mostly up to 57.1 µM
# Method in brief: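 Activity was read by AlphaScreen after JNK3-containing HepG2 lysate (cytokine pre-activated) phosphorylated biotinylated GST-cJun with 10 uM ATP at room temperature. Phospho-Ser73 cJun antibody with Protein-A acceptor beads provided detection.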
# [5] = Cell Viability - HUV-EC-C (AID 542); conditions: HUV-EC-C endothelial cell viability, qHTS; series mostly up to 92.2 µM; also: nearly all actives have a fitted effect of over 35% in size
# Method in brief: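 CellTiter-Glo luminescence measured ATP loss in HUV-EC-C cells (1000/well) after 40 hr compound exposure at 37 °C, in complete culture medium. Concentration-response data were Hill-fitted to give AC50.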
# [6] = Cell Viability - H-4-II-E (AID 543); conditions: H-4-II-E rat hepatoma viability; series mostly up to 92.2 µM; also: nearly all actives have a fitted effect of over 35% in size
# Method in brief: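 CellTiter-Glo luminescence (intracellular ATP) measured after 40 h compound exposure at 37 °C in H-4-II-E rat hepatoma cells seeded at 1500/well. Values are AC50s fitted with the standard Hill equation.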
# [7] = Cell Viability - SH-SY5Y (AID 544); conditions: SH-SY5Y neuroblastoma cell viability; series mostly up to 92.2 µM; also: nearly all actives have a fitted effect of over 55% in size
# Method in brief: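 Cytotoxicity measured via ATP-dependent luciferase luminescence (CellTiter-Glo) following 40 h, 37 °C exposure of 1500 SH-SY5Y cells per well. Concentration-response data were fitted with the standard Hill equation to give AC50.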
# [8] = Cell Viability - Renal Proximal Tubule (AID 545); conditions: renal proximal tubule cells viability, primary cells of rat origin; series mostly up to 91.7 µM; also: nearly all actives have a fitted effect of over 40% in size
# Method in brief: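 Rat renal proximal tubule primary cells, 1000/well, exposed to compounds for 40 hr at 37 °C in complete medium; cellular ATP read by CellTiter-Glo luminescence. AC50 from concentration-response fitted with standard Hill equation.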
# [9] = Cell Viability - N2a (AID 540); conditions: N2a mouse neuroblastoma cell viability; activity change, negative = cytotoxicity: at 92.2 µM (top of the series); also: nearly all actives have a fitted effect of over 45% in size
# Method in brief: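 CellTiter-Glo ATP luminescence, read 20 min after reagent at room temperature, reported viability following 40 h compound treatment at 37 °C. N2a mouse neuroblastoma cells seeded 1500/well; Hill equation gave AC50.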
# [10] = Cell Viability - NIH 3T3 (AID 541); conditions: NIH 3T3 cell viability, qHTS; activity change, negative = cytotoxicity: at 92.2 µM (top of the series); also: nearly all actives have a fitted effect of over 25% in size
# Method in brief: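 Intracellular ATP (CellTiter-Glo luminescence, 20 min at room temperature) measured after 40 hr compound exposure at 37 °C of 1000 NIH 3T3 mouse fibroblasts/well in complete medium; AC50 derived by Hill-equation modelling of qHTS concentration-response curves.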
smiles,measurement,setting,value
CNCCC(Oc1ccc(C(F)(F)F)cc1)c1ccccc1 (configuration not stated),"activity, negative = inhibition",[1]; at 17.2 µM (top of the series),4.05%
CN(C)CCC=C1c2ccccc2CCc2ccccc21,"activity, negative = inhibition",[1]; at 17.2 µM (top of the series),-2.52% and 2.81%
same,"activity, negative = inhibition",[1]; at 38 µM (top of the series),28.3%
same,Potency,[2],> 46 µM and > 20.6 µM
same,Potency,[3],> 46 µM and > 20.6 µM
same,Potency,[4],inactive
Cc1cc(N)c2ccccc2[n+]1CCCCCCCCCC[n+]1c(C)cc(N)c2ccccc21,"activity, negative = inhibition",[1]; at 17.2 µM (top of the series),-1.05%
same,"activity, negative = inhibition",[1]; at 38 µM (top of the series),-10.8%
same,Potency,[2],> 46 µM and > 20.6 µM
same,Potency,[3],> 46 µM and > 20.6 µM
same,Potency,[4],inactive
NC1CCN(c2cccc(Cl)n2)CC1,"activity, negative = inhibition",[1]; at 38 µM (top of the series),-14.3%
same,Potency,[2],> 46 µM
same,Potency,[3],> 46 µM
same,Potency,[4],inactive
CCOc1ccc2ccccc2c1C(=O)N[C@@H]1C(=O)N2[C@@H]1SC(C)(C)[C@@H]2C(=O)O,"activity, negative = inhibition",[1]; at 17.2 µM (top of the series),2.51%
same,Potency,[2],> 20.6 µM
same,Potency,[3],> 20.6 µM
same,Potency,[4],inactive
C[C@@H]1C[C@H]2[C@@H]3C[C@H](F)C4=CC(=O)C=C[C@]4(C)[C@@]3(F)[C@@H](O)C[C@]2(C)[C@@]1(O)C(=O)CO,"activity, negative = inhibition",[1]; at 17.2 µM (top of the series),-0.0687%
NS(=O)(=O)c1cc2c(cc1C(F)(F)F)NC(Cc1ccccc1)NS2(=O)=O (configuration not stated),"activity, negative = inhibition",[1]; at 17.2 µM (top of the series),1.32%
Nc1ccc(S(=O)(=O)NC(=O)c2ccccc2)cc1,"activity, negative = inhibition",[1]; at 17.2 µM (top of the series),-0.201% and -5.16%
same,Potency,[2],> 20.6 µM
same,Potency,[3],> 20.6 µM
same,Potency,[4],inactive
CN1[C@@H]2CC(OC(=O)[C@H](CO)c3ccccc3)C[C@H]1[C@@H]1O[C@@H]12 (some centres not stated),"activity, negative = inhibition",[1]; at 17.2 µM (top of the series),3.51%
O=C1c2c(O)cccc2Cc2cccc(O)c21,Potency,[4],inactive
same,Potency,[5],inactive
same,Potency,[6],inactive
same,Potency,[7],inactive
same,Potency,[8],inactive
NCCNCCNCCN,Potency,[4],inactive
same,"activity change, negative = cytotoxicity",[9],-20%
same,Potency,[10],inactive
same,Potency,[5],inactive
same,Potency,[6],inactive
same,Potency,[7],inactive
same,Potency,[8],inactive
Cn1cc[nH]c1=S,"activity, negative = inhibition",[1]; at 17.2 µM (top of the series),-3.77%
same,Potency,[4],inactive
C[C@]12C[C@H](O)[C@H]3[C@@H](CCC4=CC(=O)CC[C@@]43C)[C@@H]1CC[C@@H]2C(=O)CO,"activity, negative = inhibition",[1]; at 17.2 µM (top of the series),3.29%
same,Potency,[2],0.00593 µM (active)
same,Potency,[5],inactive
same,Potency,[7],inactive
CCCCCCCCCCCCOS(=O)(=O)O,Potency,[4],inactive
same,"activity change, negative = cytotoxicity",[9],-3.87% and -0.403%
same,Potency,[10],inactive
same,Potency,[5],inactive
same,Potency,[6],inactive
same,Potency,[7],inactive
same,Potency,[8],inactive
C#CCN(C)Cc1ccccc1,"activity, negative = inhibition",[1]; at 17.2 µM (top of the series),8.61% and -2.46%
same,Potency,[2],> 46 µM and > 20.6 µM
same,Potency,[3],> 46 µM and > 20.6 µM
same,Potency,[4],inactive
O=C(CCCN1CCN(c2ccccn2)CC1)c1ccc(F)cc1,"activity, negative = inhibition",[1]; at 17.2 µM (top of the series),-8.71%
same,Potency,[4],inactive
O=C1O[C@H]([C@@H](O)CO)C(O)=C1O,Potency,[4],inactive
same,"activity change, negative = cytotoxicity",[9],3.88%
same,Potency,[10],inactive
same,Potency,[5],inactive
same,Potency,[6],inactive
same,Potency,[7],inactive
same,Potency,[8],inactive
NC(N)=NCCC[C@H](N)C(=O)O,Potency,[2],> 46 µM
same,Potency,[3],> 46 µM
same,Potency,[4],inactive
CCCCOC(=O)c1ccc(O)cc1,"activity, negative = inhibition",[1]; at 17.2 µM (top of the series),-9.98%
same,Potency,[2],> 20.6 µM
same,Potency,[3],> 20.6 µM
same,Potency,[4],inactive
same,"activity change, negative = cytotoxicity",[9],2.23%
same,Potency,[10],inactive
same,Potency,[5],inactive
same,Potency,[6],inactive
same,Potency,[7],inactive
same,Potency,[8],inactive
CC12CCC(CC1)C(C)(C)O2,Potency,[4],inactive
same,"activity change, negative = cytotoxicity",[9],-7.51%
same,Potency,[10],inactive
same,Potency,[5],inactive
same,Potency,[6],inactive
same,Potency,[7],inactive
same,Potency,[8],inactive
CC(C)C(=O)c1c(C(C)C)nn2ccccc12,"activity, negative = inhibition",[1]; at 38 µM (top of the series),2.52%
same,Potency,[4],inactive
C[C@H](N)[C@H](O)c1cccc(O)c1,"activity, negative = inhibition",[1]; at 17.2 µM (top of the series),4.65%
same,Potency,[2],> 20.6 µM
same,Potency,[3],> 20.6 µM
same,Potency,[4],inactive
Cc1cc2nc3c(=O)[nH]c(=O)nc-3n(C[C@H](O)[C@H](O)[C@H](O)CO)c2cc1C,Potency,[4],inactive
same,"activity change, negative = cytotoxicity",[9],0.316%
same,Potency,[10],inactive
same,Potency,[5],inactive
same,Potency,[6],inactive
same,Potency,[7],inactive
same,Potency,[8],inactive
